Screens from PubChem.
DAX1 inh-1: inhibits human nuclear receptor DAX1; inhibition, % at 6.75 µM; P51843; 340,000 tested, 0.99% active; HEK293 Gal4-DAX1 luciferase reporter, luminescence;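 active = inhibition above the mean over all tested compounds plus 3 SD, cut at about 4.2% in these data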;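 note: 0% = DAX1-transfected cells with DMSO and 100% = empty-vector control cells with DMSO; inhibition shows as a rise in luminescence from relieved DAX1 repression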
ssDAF-12 act: S. stercoralis DAF-12 activation, primary screen. HEK293 ssDAF-12/GRIP1 lit1-tk-luc reporter, luminescence; % of 3 µM dafachronic acid response. activation, % at 6.8 µM. 370,000 tested, 1% active. AID 652126;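 active = activation above the mean over all tested compounds plus 3 SD, cut at about 0.9% in these data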;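 note: 0% = DMSO-only wells and 100% = 3 µM delta7-dafachronic acid wells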
Wee1 degr inh: inhibitors of human Wee1 degradation; 220,000 tested, 1.2% active; HeLa Luc-Wee1K328M stability, luciferase luminescence; 100% = proteasome inhibitor MG132 effect; AID 1321; reporter increase, % at 5 µM;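 active = activation above the mean of all tested compounds plus 3 SD, set per screening run, cut at about 8.8% in these data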;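 note: cells exposed to compound for 20 h before luminescence read; 0% = DMSO alone and 100% = MG132 at 30 µM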
hgDAF-12 ag: hgDAF-12 agonism, primary luciferase screen; HEK293 GAL4-hgDAF12 UAS-luciferase reporter, agonist luminescence; normalized to butyrate control; 370,000 tested, 1.8% active; AID 687014; activation, % at 6.8 µM;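 active = activation above a cutoff set at the mean of all screened compounds plus 3 SD, cut at about 10% in these data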;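 note: 0% = DMSO wells and 100% = sodium butyrate wells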
hcDAF-12 act: H. contortus DAF-12 activation, primary screen; activation, % at 6.8 µM; AID 652067; 370,000 tested, 1.4% active; HEK293 hcDAF-12 lit1-tk-luc reporter, luminescence; 0% DMSO, 100% Δ7-dafachronic acid;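 active = activation above the mean of all tested compounds plus 3 SD, cut at about 5.5% in these data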;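 note: 100% = response to 3 µM Δ7-dafachronic acid high control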
DAX1 inh-2: DAX1 (NR0B1) inhibition, primary screen | HEK293T StAR-luciferase reporter, SF-1/DAX-1 repression relief | inhibition, % at 6.8 µM | AID 652010 | 370,000 tested, 1.1% active;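 active = inhibition above the mean over all tested compounds plus 3 SD, cut at about 3.6% in these data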;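 note: 0% = DAX-1 cells with DMSO and 100% = cells lacking DAX-1 with DMSO; higher inhibition means more luminescence from relief of DAX-1 repression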
DAX1 inh confirm: NR0B1 (human) inhibition, confirmation; shares compounds with DAX1 inh-2; HEK293T StAR-promoter luciferase reporter, SF-1/DAX-1 repression; inhibition, % at 6.8 µM; 2,400 tested, 87% active; AID 652134;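 active = inhibition above the average of every tested compound plus 3 SD, cut at about 3.8% in these data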;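 note: 0% = DAX-1 cells with DMSO and 100% = no DAX-1 control cells with DMSO; active compounds raise luminescence by relieving repression of the StAR reporter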
SF1 mutant ctr: counter-screen for DAX1 inhibitors: nonselective inhibitors with SF-1 AF2 mutant. shares compounds with DAX1 inh-2. HEK293 StAR-luciferase, luminescence. inhibition, % at 6.8 µM. 2,400 tested, 78% active;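 active = inhibition above the mean of all tested compounds plus 3 SD, cut at about 3% in these data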;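 note: 0% = DAX-1 transfected cells with DMSO and 100% = cells without DAX-1 with DMSO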
LXRb hcDAF ctr: counter-screen for hcDAF-12 agonists: agonists of human LXR-beta | shares compounds with hcDAF-12 act | HEK293 Gal4-LXR tk-luc reporter, luminescence, 24 h; normalized: DMSO 0%, positive control 100% | activation, % at 6.8 µM | 3,400 tested, under 10 active;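 active = mean percent activation of the reporter above a cutoff set as the average over tested compounds plus their standard deviation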
Target sequence (P55055 whole entry, looked up, the tested form may be a part): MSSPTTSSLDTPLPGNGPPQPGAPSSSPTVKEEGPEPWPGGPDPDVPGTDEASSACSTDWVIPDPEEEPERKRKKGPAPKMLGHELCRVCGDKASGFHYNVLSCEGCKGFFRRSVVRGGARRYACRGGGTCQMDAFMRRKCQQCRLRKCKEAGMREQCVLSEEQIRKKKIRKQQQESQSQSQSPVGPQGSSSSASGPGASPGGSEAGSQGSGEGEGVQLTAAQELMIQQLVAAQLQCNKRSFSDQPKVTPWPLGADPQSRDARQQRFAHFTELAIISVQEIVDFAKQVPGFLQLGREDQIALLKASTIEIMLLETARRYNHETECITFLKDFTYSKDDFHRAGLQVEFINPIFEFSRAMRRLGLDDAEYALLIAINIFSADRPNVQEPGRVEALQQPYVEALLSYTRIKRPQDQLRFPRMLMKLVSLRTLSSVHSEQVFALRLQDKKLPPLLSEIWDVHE
hcDAF12 conf: confirmation of H. contortus DAF-12 agonists | shares compounds with hcDAF-12 act | HEK293 hcDAF-12 lit1-tk-luc reporter, luminescence; % of Δ7-dafachronic acid response | activation, % at 6.8 µM | 3,400 tested, 61% active;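 active = mean activation across triplicate tests above the threshold derived from the earlier primary screen, cut at about 5.5% in these data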;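 note: 0% = DMSO only wells and 100% = 3 µM Δ7-dafachronic acid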
hgDAF12 conf: confirmation of H. glycines DAF-12 agonists | shares compounds with hgDAF-12 ag | 3,300 tested, 80% active | HEK293 GAL4-hgDAF12 luciferase reporter, agonist mode; percent of butyrate response | AID 743050 | activation, % at 6.8 µM;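 active = mean activation over triplicate wells above the hit cutoff derived from the earlier primary screen, cut at about 11% in these data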;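 note: 0% = DMSO low control and 100% = 2 mM sodium butyrate high control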
LXRb DAF12 ctr: activates human LXR-beta, counter-screen for DAF-12 agonists; shares compounds with hgDAF-12 ag; HEK293 Gal4-LXR luciferase reporter, 24 h; activation, % at 6.8 µM; 3,300 tested, under 10 active; AID 743051;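 active = mean activation of the triplicate above a set limit carried over from the primary screen, none filed active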
The depositor's hits bear a star; / = no result given; ! = not confirmed by another sample. Rows were chosen to be rich in hits. Some 4.6% of all compounds tested hit in one or more screens of this group.

SMILES | DAX1 inh-1 | ssDAF-12 act | Wee1 degr inh | hgDAF-12 ag | hcDAF-12 act | DAX1 inh-2 | DAX1 inh confirm | SF1 mutant ctr | LXRb hcDAF ctr | hcDAF12 conf | hgDAF12 conf | LXRb DAF12 ctr
c1ccc(-c2cn3c4c(sc3n2)CCCC4)cc1 | -3 | 0 | 4 | 5 | 8.5* | 6.2*! | 10.0* | 1 | 1 | 19* | / | /
C(=N\NC1=Nc2cccc3cccc1c23)/c1ccccc1 | 5.7* | 4.5* | 8.9* | 23* | 18* | 6.6* | 13* | 9.5* | 2 | 21* | 27* | 1
COC(=O)C1CN(Cc2ccccc2)CCS(=O)(=O)N1Cc1ccc(C)cc1 (configuration not stated) | / | -2 | / | -3 | -2 | -2 | / | / | / | / | / | /
CCN(C(=O)CSc1cccc[n+]1[O-])C1CCCCC1 | 0 | -1 | / | 2 | 0 | 1 | / | / | / | / | / | /
COc1ccccc1NC(CC(=O)c1ccccc1)C(=O)OCC(=O)c1ccc(F)cc1 (configuration not stated) | 1 | 2.7* | -1 | 18* | 18* | 6.2* | 15* | 6.6* | 3 | 19* | / | /
CN(C)S(=O)(=O)c1ccc(C(=O)Nc2ccc3c(c2)CCC3)cc1 | 0 | -1 | / | 1 | 0 | 0 | / | / | / | / | / | /
CCOc1ccccc1NC(=S)N1CCC(NC(=O)c2ccco2)CC1 | -1 | 0 | 3 | 1 | 0 | 0 | / | / | / | / | / | /
CC(C)N1CCC(=NNC(=O)c2cccs2)CC1 | 1 | 1.5* | / | 14* | 6.1* | 9.6* | 2 | 2 | / | / | 4 | 0
Cc1ccc(NC(=O)c2sc3ccccc3c2Cl)nc1 | 3 | 1 | 4 | 20* | 10* | 5.1* | 11* | 3.1* | 2 | 18* | / | /
COc1ccccc1NC(=O)C1CC(C(C)C)OC1=O (configuration not stated) | / | -1 | / | -1 | 0 | 0 | / | / | / | / | / | /
CCC(=O)c1ccc(/C=C/c2nc3ccccc3n2C)o1 | 0 | 1.4* | 8 | 25* | 6.9* | 4.7* | 8.8* | 5.4* | 1 | 6.7* | / | /
c1ccc2sc(NN=C3CCCCCC3)nc2c1 | 1 | 1 | 7 | 13* | 12* | 5.2* | 5.4* | 1 | 2 | 11* | 6 | 1
Oc1ccccc1/C=C/c1noc(-c2ccccc2O)n1 | 7.5* | 3.9* | 9.2* | 18* | 15* | 6.1* | 13* | 9.3* | 1 | 12* | / | /
COc1ccc(-n2cc(CNCC3CCOCC3)c(-c3cccc(F)c3)n2)cc1 | -1 | -1 | 3 | 0 | -1 | 1 | / | / | / | / | / | /
COc1ccccc1OCC(=O)Nc1ncc(C)s1 | 1 | 0 | / | 17* | 5 | 10* | 8.5* | 6.7* | / | / | 15* | 1
Cc1cccc(N/C=C/C(=O)c2cccs2)c1C | 0 | 2.9* | 2 | 13* | 15* | 6.3* | 14* | 7.3* | 2 | 21* | / | /
O=C(CSc1nnc(NC(=O)c2ccc(F)cc2)s1)NCc1ccco1 | 0 | 0 | / | 14* | 0 | 6.5* | 9.3* | 5.1* | / | / | 12* | 1
